Source: PubChem BioAssay (National Center for Advancing Translational Sciences (NCATS))
In the library only some 13% were active in any assay of this set; here they are far more common.
FMDV antiviral – antivirals against foot and mouth disease virus. FMDV antiviral cell-based qHTS. Potency, µM (doses to about 57.9 µM), actives largely listed as inhibitors. hit rate 1.2% among 410,000; calls by dose curve; tested in HEK293T cells; note: read-out not given here; nearly all actives have a fitted effect of over 45% in size
MARV entry inh – Marburg virus entry inhibition | Marburg virus pseudotyped entry inhibition, cell reporter | Potency, µM (highest dose often 37.8 µM), actives largely listed as inhibitors | hit rate 1.8% among 300,000 | AID 540276; calls by dose curve; tested in HEK293 cells
Lassa entry inh – blocks Lassa virus binding to or entry into cells | AID 540256 | hit rate 1.2% among 300,000 | Potency, µM (highest dose often 37.9 µM), hits mostly inhibitors | Lassa virus pseudotype entry inhibition, cell reporter; calls by dose curve; tested in HEK293 cells; note: nearly all actives have a fitted effect of over 50% in size
Cycloheximide cs – counter-screen for Shiga toxin inhibitors: cycloheximide protein synthesis inhibition; hit rate 12% among 300,000; max response, %; cell reporter, cycloheximide protein synthesis inhibition counterscreen; in the data active = max response mostly above about 13%, no sharp cut-off; inactive = mostly below about 14%; note: read at 38.3 µM for the half of the compounds with a filed dose
HCV inhibitor – blocks hepatitis C virus | Huh7.5.1 HCVcc-Cre infection, luciferase reporter, 44 h | Potency, µM (highest dose often 41.8 µM), usual class: inhibitors | hit rate 3.4% among 340,000; active = well fitted inhibition curve with a large enough effect; inconclusive = small, poorly fitted or top-dose-only effect, or another doubt; inactive = no such curve, though single readings can be large or run the other way
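HCVcc-Cre virus at an moi near 0.5 was added right after compound to cells cultured 4 h from seeding (1,000 cells/well). Luciferase activity was determined 44 h later, 15 min after substrate addition at RT.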
Shiga inhibitor – Shiga toxin inhibition. Vero cells, Shiga toxin protein synthesis inhibition reporter. inhibition, % at 38.7 µM. hit rate 9.2% among 290,000. AID 2315; in the data active = inhibition mostly above about 28%, no sharp cut-off; inactive = mostly below about 43%
Hits are given with their value; n = inactive; u = inconclusive; x = not tested or not shown.

SMILES | FMDV antiviral | MARV entry inh | Lassa entry inh | Cycloheximide cs | HCV inhibitor | Shiga inhibitor
CCN(CC)CCN1C(=O)c2ccccc2NC1c1ccc(N(C)C)cc1 (configuration not stated) | 3.2µM | n | n | n | n | n
Cc1ccc(-c2nnc(SCC(=O)N3CCOCC3)nc2-c2ccc(C)cc2)cc1 | n | u | u | n | n | n
CCn1c(C)c(/C=N/Nc2nc3ccccc3s2)c2ccccc21 | n | u | u | 61 | u | 105
C/C(=N\NC(=O)c1ccn(C)n1)c1cccc(NC(=O)c2ccncc2)c1 | n | n | n | 30 | n | 45
COc1ccc(CNc2oc(-c3cccc4ccccc34)nc2P(=O)(OC)OC)cc1 | n | x | x | n | u | n
Nc1nonc1-n1nnc(C(=O)N/N=C/c2ccc(OCc3ccccc3F)cc2)c1CNc1ccccc1 | n | x | x | 17 | n | n
N=c1n(CCN2CCCCC2)c2ccccc2n1CC(O)c1cccc(Br)c1 (configuration not stated) | u | 11µM | u | n | 13µM | n
CCS(=O)(=O)c1c(S(=O)(=O)CC)c2ccccn2c1C(N)=O | n | n | n | n | n | n
CO/N=C(\c1nonc1N)N1CCN(c2ccc(Cl)cc2[N+](=O)[O-])CC1 | 35µM | u | u | n | u | n
COc1ccc(OCC(=O)Nc2ccccc2N2CCN(C)CC2)cc1 | n | n | x | n | n | n
Cc1ccc(Cn2cc(/C=C/C(=O)O)c(-c3ccccc3)n2)cc1 | n | n | n | n | n | n
N#Cc1ccc(Nc2nc(-c3ccc(O)cc3O)cs2)cc1C(F)(F)F | 35µM | x | x | x | 11µM | x
CCOc1cccc(C2CC(=O)Nc3cc4c(cc32)OCCO4)c1 (configuration not stated) | n | 2.2µM | u | x | x | x
Cc1cc2c(cc3c(SCc4ccc(Cl)cc4)nnc(C)n32)o1 | n | x | n | x | x | x
CCn1cc(/C=N\NC(=O)c2c[nH]c3ccccc23)c(C)n1 | n | n | u | n | n | 73.8
Cc1cc(C)n2nc(SCC(=O)Nc3ccc(F)cc3)nc2n1 | n | x | x | n | n | n
O=C(COC(=O)c1ccccc1O)Nc1ncc(Cl)cc1Cl | n | n | n | n | n | n
Nc1nn(-c2ccccc2)c(N)c1N=Nc1ccccc1 | n | u | u | 51 | u | 102
O=C(NNC(=O)c1cc2ccccc2cc1O)c1cccs1 | n | u | n | 45 | n | 109
COc1ccc2cc3cc(C(=O)NCCN4CCN(c5ccccc5F)CC4)oc3nc2c1 | 18µM | 13µM | u | n | u | n
COc1cc(C(=O)N2CCC(c3nc4ccccc4s3)CC2)cc(OC)c1OC | n | n | n | x | x | x
O=C(NCc1ccccn1)C(=O)NCC1OCCN1C(=O)c1ccc(Cl)cc1 (configuration not stated) | n | n | u | x | n | x
COc1ccc(-c2nc3ccccc3s2)cc1NC(C)=O | n | u | n | 35.0 | n | 99.8
COc1ccc(Br)cc1CNC(=O)CCc1cn(Cc2ccc(C)cc2)c2ccccc12 | n | x | n | x | x | x
COc1ccccc1OCC(O)Cn1c(=N)n(CCN2CCCCC2)c2ccccc21 (configuration not stated) | n | u | u | n | 2.51µM | n
SMILES | FMDV antiviral | MARV entry inh | Lassa entry inh | Cycloheximide cs | HCV inhibitor | Shiga inhibitor
COc1ccc(S(=O)(=O)Nc2cc3c4c(oc3c3ccccc23)CCCC4=O)cc1 | n | u | 7.1µM | n | u | n
CCOC(=O)c1c(C)oc2c1c(C(c1ccncc1)N1CCOCC1)c(O)c1ccccc12 (configuration not stated) | n | u | u | 51 | 13µM | 100
Nc1ncnc(N)c1N=Nc1ccccc1 | n | 5µM | u | n | n | n
O=C(c1ccc(F)cc1F)N1CCCC(c2nc(-c3ccc(F)cc3)no2)C1 (configuration not stated) | n | n | u | 17 | 11µM | n
COc1ccc(OC)c(CNn2c(-c3cccc(C)c3)nc3ccccc3c2=O)c1 | x | u | n | n | u | n
CC(C)C(=O)Nc1cccc(-c2csc(-c3ccccc3)n2)c1 | n | u | n | 32 | u | 33
COc1ccc(-c2csc(C(C)(O)c3ccccc3)n2)cc1OC (configuration not stated) | n | x | x | x | x | x
CSc1nc(N)nc2c1ncn2CC(=O)N1CCN(Cc2c(C)cc(C)cc2C)CC1 | u | x | x | x | 1.4µM | x
Cc1cc2oc(=O)cc(CN3CCN(Cc4ccccc4)CC3)c2cc1O | n | x | x | n | 11µM | n
O=S(=O)(NCc1ccccc1Cl)c1ccc(-n2cccn2)cc1 | n | x | x | n | n | n
C=CCN(CC(=O)NC1CCS(=O)(=O)C1)S(=O)(=O)c1ccccc1C(F)(F)F (configuration not stated) | n | n | n | n | n | n
NC(=O)C1CCN(c2ncccc2[N+](=O)[O-])CC1 | n | u | n | n | u | n
Cc1ccc(NC(=O)CCNC(=O)Cn2ccc3ccccc3c2=O)cc1F | n | u | n | n | n | n
NC(=O)CC(NC(=O)c1ccccc1)C(=O)O (configuration not stated) | n | x | x | x | n | x
c1ccc(CN2OCC3Cn4c(nc5ccccc54)C32)cc1 (configuration not stated) | n | x | x | n | n | n
O=C1c2ccccc2C(=O)N1CCCc1nc(-c2ccccn2)no1 | n | n | n | 22.7 | n | 83.9
COC(=O)c1cc(C(=O)Nc2cc(C)ccn2)cc([N+](=O)[O-])c1 | n | u | u | n | n | 35
CC(=O)Nc1ccc(C)c([N+](=O)[O-])c1 | n | n | n | n | n | n
O=C(c1ccc([N+](=O)[O-])cc1[N+](=O)[O-])N1CCc2ccccc21 | n | n | n | n | u | n
CC[C@@]1(O)C(=O)OCc2c1cc1n(c2=O)Cc2cc3ccccc3nc2-1 | n | 0.025µM | u | n | x | n
O=C(CSc1ncn(-c2ccccc2)n1)NCc1ccccc1 | n | n | n | n | n | n
Cc1ccc(/C=N/Nc2ccc3ccccc3n2)o1 | n | 1.26µM | 5.01µM | n | n | n
CC/C(=N/Nc1ccccc1)c1cnnc(-c2ccccc2)n1 | n | n | n | n | 8.91µM | n
Cc1cc(C)c(CN2CCN(C(=O)Cn3ccc(N)nc3=O)CC2)c(C)c1 | n | x | x | x | n | x
Clc1ccc(-c2cn3c(n2)CCC3)cc1 | n | u | u | 28 | u | n
SMILES | FMDV antiviral | MARV entry inh | Lassa entry inh | Cycloheximide cs | HCV inhibitor | Shiga inhibitor
CCOC(=O)N/C(N)=N/c1nc2ccccc2s1 | n | n | u | 34 | u | 66
Cc1nn(CC(=O)Nc2ccc(Cl)cn2)c(C)c1Br | n | n | n | n | n | n
Clc1ccc(-c2cn3ccccc3n2)cc1 | n | x | x | 37 | n | 40
CCC(C)(C)NC(=O)c1ccc(S(=O)(=O)N(C)c2ccccc2OC)cc1 | n | n | n | n | u | n
c1ccc2c(c1)[IH]c1ccccc1-2 | u | x | x | x | 0.0282µM | x
COc1ccc(Nc2ncnc3sccc23)cc1 | n | u | n | 31 | n | 72
S=C(NCCNC(=S)Nc1ccccc1Cl)Nc1ccccc1Cl | n | u | u | n | u | n
Nc1ccc2c(c1Cl)C(=O)c1ccc(N)c(Cl)c1C2=O | n | x | x | 34 | n | 70
COC(=O)CNC(=O)C1Cc2ccccc2CN1S(=O)(=O)c1ccc(F)cc1 (configuration not stated) | n | x | x | n | n | n
O=c1[nH]c(CN2CCN(Cc3ccc4c(c3)OCO4)CC2)nc2ccccc12 | n | n | n | 8.6 | n | n
